Hit rate of the full screen: of about 310,000 compounds, about 14,000 (4.5%) showed an effect of 50% or more. The effect is printed as a negative number. The sample holds strong results, similar compounds and a random draw of the others, so the mix is not that of the screen.
biological target: human ether-à-go-go-related gene (hERG) potassium channel (human, UniProt Q12809); assay: primary screen, population patch clamp on CHO cells stably expressing hERG; higher = less effect of the substance
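Note: peak tail current of the secondary pulse compared with the same well before compound.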

human ether-à-go-go-related gene (hERG) potassium channel, sequence (Q12809 whole entry, looked up): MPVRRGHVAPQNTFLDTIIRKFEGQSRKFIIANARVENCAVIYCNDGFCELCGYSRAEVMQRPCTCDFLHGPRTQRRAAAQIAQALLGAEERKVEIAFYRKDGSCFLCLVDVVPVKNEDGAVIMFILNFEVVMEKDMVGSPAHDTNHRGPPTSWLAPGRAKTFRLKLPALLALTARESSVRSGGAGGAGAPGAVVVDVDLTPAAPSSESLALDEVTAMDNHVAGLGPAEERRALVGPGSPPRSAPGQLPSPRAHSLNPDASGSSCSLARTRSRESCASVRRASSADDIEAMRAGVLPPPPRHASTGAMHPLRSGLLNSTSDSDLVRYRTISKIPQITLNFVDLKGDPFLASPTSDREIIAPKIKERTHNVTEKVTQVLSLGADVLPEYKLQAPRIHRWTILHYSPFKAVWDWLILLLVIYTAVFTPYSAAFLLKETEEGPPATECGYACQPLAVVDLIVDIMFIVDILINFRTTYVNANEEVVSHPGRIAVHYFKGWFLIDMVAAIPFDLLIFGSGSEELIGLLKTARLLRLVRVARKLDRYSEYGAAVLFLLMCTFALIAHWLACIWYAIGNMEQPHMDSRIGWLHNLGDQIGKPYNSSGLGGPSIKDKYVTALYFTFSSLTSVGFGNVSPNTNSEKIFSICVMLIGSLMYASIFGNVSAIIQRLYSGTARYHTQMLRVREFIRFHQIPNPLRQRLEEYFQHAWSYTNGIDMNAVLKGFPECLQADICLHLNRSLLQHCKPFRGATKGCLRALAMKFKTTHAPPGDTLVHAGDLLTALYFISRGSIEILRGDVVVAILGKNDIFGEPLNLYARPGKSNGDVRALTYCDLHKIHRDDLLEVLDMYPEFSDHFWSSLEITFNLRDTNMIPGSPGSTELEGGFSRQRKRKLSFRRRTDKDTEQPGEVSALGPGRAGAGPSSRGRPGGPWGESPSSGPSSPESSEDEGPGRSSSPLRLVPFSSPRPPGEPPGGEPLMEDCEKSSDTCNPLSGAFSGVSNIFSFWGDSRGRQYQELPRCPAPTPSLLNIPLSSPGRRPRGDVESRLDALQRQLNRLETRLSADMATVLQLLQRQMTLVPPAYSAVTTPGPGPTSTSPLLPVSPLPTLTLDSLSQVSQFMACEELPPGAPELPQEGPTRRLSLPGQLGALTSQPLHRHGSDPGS

Row | SMILES | hERG current change (%, negative = inhibition) at 10uM
1 | Cc1ccccc1CN(CC(=O)Nc1cccc([N+](=O)[O-])c1)S(=O)(=O)c1ccc(Cl)cc1 | 15.1%
2 | CCN1CCN(c2nnc(-c3ccc(F)cc3)c3ccccc23)CC1 | -48.4%
3 | CC(C)CC(=O)Nc1ccnn1C1CCN(C(=O)c2ccc(Cl)cc2F)CC1 | -30.4%
4 | CN(C)CCCn1c(N)c(S(=O)(=O)c2ccccc2)c2nc3ccccc3nc21 | -51.1%
5 | Fc1ccc(C2c3[nH]c4ccccc4c3CCN2Cc2ccoc2)cc1 (stereo not drawn) | -26.8%
6 | CC(C)C(=O)N1CCN(c2ccccc2NC(=O)COc2ccc(C3CCCCC3)cc2)CC1 | -4.96%
7 | COCc1ccc(CN2CCCC(CO)(Cc3cccc(OC)c3)C2)o1 (stereo not drawn) | -26.2%
8 | Cc1ccc(Nc2cccc(C(F)(F)F)c2)nn1 | -0.351%
9 | CC1(C)Cc2c(cnn2-c2ccccc2)C(NC(=O)c2ccc[n+]([O-])c2)C1 (stereo not drawn) | 2.3%
10 | Cc1ccc(/C=C2\SC(=S)N(CCCC(=O)Nc3nccs3)C2=O)cc1 | 15.7%
11 | COc1ccc(-c2nc3cnccn3c2NCc2ccccc2)cc1SC1CCCCC1.O=C(O)C(F)(F)F | 2.68%
12 | OCCC1CN(Cc2cccc3c2OCO3)CCN1C1CCCCC1 (stereo not drawn) | -9.67%
13 | O=c1cc(CO)oc(C(Nc2ccccn2)c2ccc(F)cc2)c1O (stereo not drawn) | 9.87%
14 | CCOc1ccc(CCNC(=O)COC(=O)/C=C/c2ccc(OC(F)F)c(OC)c2)cc1OCC | -15.2%
15 | CCN(Cc1ccccc1)C(=O)c1cc(COc2c(F)cccc2F)on1 | 3.85%
16 | CCOc1cc(CNCCO)cc(Br)c1OCc1ccccc1Cl.Cl | 12.5%
17 | O.O=C(OCC1OC2C(Oc3nc(=O)ccn32)C1O)c1ccccc1 (stereo not drawn) | -0.213%
18 | Cc1cc2nc3c(nc2cc1C)CCCC3 | 15.9%
19 | CCc1ccccc1N1C(=O)/C(=C/c2ccc(N3CCN(C)CC3)o2)C(=O)NC1=S | 1.18%
20 | Cc1cc(C(=O)CSc2nnc(-c3ccc(Cl)cc3)n2C)c(C)n1CC1CCCO1 (stereo not drawn) | 8.08%
21 | O=C(Nc1ccccc1)C(Cc1cccs1)c1nn[nH]n1 (stereo not drawn) | -0.965%

Row | SMILES | hERG current change (%, negative = inhibition) at 10uM
22 | CC1CCC(C(C)C)C(OC(=O)COC(=O)c2cccn2C)C1 (stereo not drawn) | 16.1%
23 | CC(=O)N[C@H]1C(O)O[C@H](CO)[C@@H](O)[C@@H]1O (stereo partly drawn) | 9.71%
24 | Cc1ccc(-c2nnc(N3CCN(C(=O)CSc4ncn[nH]4)CC3)c3ccccc23)cc1 | -32.6%
25 | CCNc1nc(NCC)nc(NS(=O)(=O)c2ccc(N)cc2)n1 | 22.7%
26 | OCCNc1nc(Cl)nc(NCc2ccco2)n1 | 8.89%
27 | COc1ccccc1NC(=S)N(CCCN1CCOCC1)Cc1cccs1 | -35.6%
28 | CSc1cccc(NC(=S)N2CCC(N(C)C3CCCCC3)CC2)c1 | -64.4%
29 | Cc1cccc(Nc2nc(N)c([N+](=O)[O-])c(N3CCOCC3)n2)c1 | -37.1%
30 | c1ccc(-c2cn(-c3ccccc3)c3ncnc(NCCCN4CCOCC4)c23)cc1 | -60.6%
31 | CC1CCCCN1C(=O)COC(=O)C1CCN(S(=O)(=O)c2c(Cl)cccc2Cl)CC1 (stereo not drawn) | -56.4%
32 | COC(=O)c1cc(S(=O)(=O)NCC2CCN(Cc3cccc(F)c3)CC2)cn1C | -18.5%
33 | Cc1ccccc1NC(=O)CSc1nnnn1C | 6.94%
34 | CC(C)(C)OC(=O)CC[C@@H](C(=O)NCCCCCCCCCCC(=O)N1CCN(C(=O)OC(C)(C)C)CC1)n1cc(CCCCCNC(=O)OC(C)(C)C)nn1 | 4.12%
35 | CCOc1nc(CC(C)C)c2c(c1C#N)CC(C)(C)OC2 | 1.14%
36 | COc1cc(CN2CCC(CO)(Cc3cccc(C(F)(F)F)c3)CC2)ccc1F | -68.7%
37 | COc1ccc(Cl)cc1NC(=O)CN1CCCCCC1 | -8.36%
38 | COc1ccc(C2CC(c3cccs3)=NN2C(=O)CSc2nc(=O)n3ccccc3n2)cc1 (stereo not drawn) | -57.5%
39 | COc1cc(NC(=O)c2cc3ccccc3cc2OC)ccc1NC(=O)c1cccs1 | 9.15%
40 | CN(C)CCN(C(=O)COc1ccc(Cl)cc1)c1nc2cc3c(cc2s1)OCO3 | -5.52%
41 | CCc1ccc(NC(=O)CSc2nnnn2-c2cccnc2)cc1 | -15.4%
42 | Nc1nc(CSCc2ccccc2)nc(N2CCOCC2)n1 | -10.2%

Row | SMILES | hERG current change (%, negative = inhibition) at 10uM
43 | O=C(c1cccs1)N1CCN(C2CCN(Cc3ccccc3)CC2)CC1 | -64.3%
44 | O=C(O)COc1cccc2nsnc12 | 4.42%
45 | COc1ccccc1Nc1nc2ccccc2n1C | -3.73%
46 | COc1ccc(OC)c(C(=O)N2CCC(CCC(=O)NC3CC3)CC2)c1 | 13.1%
47 | CCc1ccccc1NC(=O)CC(NCc1ccccc1)C(=O)O (stereo not drawn) | 22.5%
48 | COc1ccc(CCNCCC(=O)Nc2c(C)cc(C)cc2C)cc1OC.Cl | -13.8%
49 | COc1ccc2nc(NC(=O)c3cccs3)sc2c1 | 8.71%
50 | O=c1nc2ccccc2c2n1CC(CN1CCN(c3cccc(Cl)c3)CC1)N2 (stereo not drawn) | -63.3%
51 | Cc1cccc2sc(NNC(=O)c3cc(-c4cccs4)nc4ccccc34)nc12 | 13.4%
52 | CCc1ccc(CNCCc2ccccc2F)cc1 | -67.7%
53 | CC(NC(=O)C(=O)N1CCOCC1)C(c1cccs1)N1CCN(c2ccc(F)cc2)CC1 (stereo not drawn) | -0.955%
54 | Cl.Fc1ccc(C(c2nnnn2Cc2cccs2)N2CCN(C3CCCC3)CC2)cc1 (stereo not drawn) | -67.4%
55 | CC(C)Cc1oc(C(=O)O)cc1CN.Cl | -4.32%
56 | COc1ccc(C(=O)NCCc2nnc3ccc(SCC(=O)Nc4cc(C)on4)nn23)cc1 | 4.8%
57 | CCC/C(=N\NC(=O)CNC(=O)c1ccc(Cl)cc1)c1ccccc1 | -1.56%
58 | Cc1nc2c(nnn2Cc2ccccc2)c(=O)n1-c1ccccc1 | 0.475%
59 | Cc1c(CN2CCC(CO)(Cc3cccc(C(F)(F)F)c3)CC2)c2ccccc2n1C | -47.2%
60 | Cc1cc(C)n(CC(O)Cn2ccc3ccccc32)n1 (stereo not drawn) | -12.5%
61 | Cc1ccsc1C(=O)N1CCCC(N(C)Cc2ccccc2)C1 (stereo not drawn) | -13.9%
62 | O=C(NCc1cccc(C(F)(F)F)c1)C1CCCN(c2ncccn2)C1 (stereo not drawn) | -37.1%
63 | O=S(=O)(NCC1CCCO1)c1cccc(S(=O)(=O)N2CCCC2)c1 (stereo not drawn) | -14%

Row | SMILES | hERG current change (%, negative = inhibition) at 10uM
64 | O=C(/C=C/c1ccc(OC(F)F)cc1)OCC(=O)N1CCN(C(=O)c2ccco2)CC1 | -71%
65 | Cc1ccc2nc(/C(C#N)=C\c3ccc(Oc4ccc([N+](=O)[O-])cn4)cc3)[nH]c2c1 | 1.61%
66 | COc1ccc(-n2c(Cc3cccn3C)nnc2SCC(=O)N2CCCc3ccccc32)cc1 | -13.9%
67 | COc1ccc(CCC(C)NCCc2ccc(Cl)cc2Cl)cc1 (stereo not drawn) | -71.8%
68 | O=C(c1ccco1)N1CCN(Cc2nnc(-c3ccccc3)o2)CC1 | -55.5%
69 | Cc1occc1-c1nnc(SCC(=O)N2CCCCC2)o1 | -8.31%
70 | Cn1c(N)c(C(=O)COC(=O)CSc2ccc3ccccc3c2)c(=O)n(C)c1=O | -1.77%
71 | CCC(C)(C(=O)NC1CCCCC1)N(C)C(=O)c1ccccn1 (stereo not drawn) | 2.9%
72 | CCOC(=O)c1sc(/S(C)=N\S(=O)(=O)c2cccc(Cl)c2)c2c1CCC=C2 (stereo not drawn) | -51.9%
73 | COc1cccc(N2CCN(C(=S)Nc3ccccc3)CC2)c1 | 19%
74 | NC(=O)c1cc2cc(Br)ccc2oc1=NCc1ccccc1 | 10.4%
75 | CN(CC(=O)Nc1cccc([N+](=O)[O-])c1)S(=O)(=O)c1ccccc1 | -51.9%
76 | CCn1c(Cc2ccccc2)nnc1SCc1ccc([N+](=O)[O-])cc1 | -57.1%
77 | Cl.O=C(C1CCN(S(=O)(=O)c2cccs2)CC1)N1CCN(Cc2ccccc2)CC1 | 3.79%
78 | CC(CN1CCCCC1)OC(=O)/C=C/c1ccccc1.Cl (stereo not drawn) | -71%
79 | CC(=O)c1ccc(N2CCN(C(=O)c3ccco3)C(C)C2)c(F)c1 (stereo not drawn) | -49.9%
80 | CCCCn1c(CN2CCN(c3ccc(F)cc3)CC2)nc2c1c(=O)n(C)c(=O)n2C | -25%
81 | COCc1c(C(=O)N/N=C(\C)c2ccncc2)nnn1-c1nonc1N | 7.11%
82 | CCOc1ccc(NC(=O)CN(C)C(=O)c2cccnc2Sc2ccccc2Cl)cc1OCC | -8.63%
83 | Cc1cccc(Sc2nc(-c3ccccc3)ncc2C(=O)O)c1 | 11.7%
84 | O=C(O)C(=O)O.O=C(c1cccc(F)c1)N1CCN(Cc2c[nH]c3ccccc23)CC1 | -9.05%
